The record followed here is PubChem BioAssay (NCATS).

A short description of assay [1]: qHTS Assay for Identification of Small Molecule Agonists for NFkB Signaling Pathway. (AID 624478).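 Further: compounds tested together with TNF alpha at its EC50 of 10 pM; 0% is about no effect.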 The method in brief:
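Cells carrying an NFkB response element-driven beta-lactamase gene are co-treated with compound and 10 pM TNF alpha for 5 h, and reporter activity is then read as 460 and 530 nm fluorescence.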
(In general: In qHTS, concentration-response curves come from the screen itself.)

Assay [2] is described as follows: qHTS Assay for Identification of Small Molecule Antagonists for NFkB Signaling Pathway. (AID 624479; calls by dose curve;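 further: pathway stimulated with TNF alpha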; further: potency means the concentration at half of the fitted maximal effect).
Assay [3] is described as follows: Cell Proliferation Assay against the TMD8 Cell Line (AID 651645).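 Further: cells exposed to compound for 48 h before reading.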 To be noted: TMD8 DLBCL cell line proliferation/viability; at 46.1 µM (top of the series) unless noted. In outline:
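Luminescent ATP read-out (CellTiter-Glo, 15 min RT) after 48 h compound exposure of log-growing TMD8 cells at 37C; percent activity scaled between DMSO as 100% and 9.2 uM bortezomib final as 0%.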

Assay [4] in a line: Cell Proliferation Assay against the HBL1 Cell Line (AID 651646).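 Further: cells exposed to compound for 48 h before reading.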 To be noted: HBL1 DLBCL cells; at 46.1 µM (top of the series) unless noted. The method in brief: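 Luminescent ATP read-out (CellTiter-Glo) after 48 h compound exposure of HBL1 cells at 37 °C; percent activity was scaled between DMSO as 100% and 9.2 uM bortezomib (final) as 0%.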
The nature of assay [5]: Cell Proliferation Assay against the TMD8 Cell Line (Caspase readout at 8 hrs) (AID 651713). Further: potency means the concentration at half of the fitted maximal effect. In outline: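 Percent activity derived from Caspase-Glo signal, DMSO set to 0% and bortezomib (9.2 uM final) to 100%. TMD8 cells were exposed to compound for 8 h in RPMI with 5% FBS.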
Assay [6] can be described thus: Cytotoxicity counterscreen for NFkB agonists and antagonists (AID 624476;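 further: cells exposed to compound for 48 hours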; further: potency means the concentration at half of the fitted maximal effect). (In general: Counterscreens check selectivity or assay interference.)
Assay [7] is described as follows: qHTS assay for small molecule agonists of the antioxidant response element (ARE) signaling pathway (AID 651741; active means well fitted activation curve with a large enough effect in the signal ratio; the % refers to the signal ratio; further: potency means the concentration at half of the fitted maximal effect). The method in brief:
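Seeding 2,000 ARE-bla HepG2 cells per well preceded a 5 h incubation at 37 C/5% CO2 and a 16 h compound exposure at 37 C. Beta-lactamase reporter activity was then quantified by fluorescence after 2 h with LiveBLAzer B/G FRET substrate.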

The nature of assay [8]: qHTS assay for small molecule activators of the p53 signaling pathway (AID 651743; active means well fitted activation curve with a large enough effect in the signal ratio, not every such curve was filed as active; the % refers to the signal ratio; further: % of control where 0% means no effect). To be noted: HCT-116 p53RE-bla, beta-lactamase FRET ratio, 16 h; stronger effect = higher value. In outline: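 Screen for p53 pathway agonists uses stably transfected p53RE-bla HCT-116 cells, 4,000 per well, treated 16 h at 37 C with compounds in DMSO.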
A short description of assay [9]: qHTS assay for small molecule activators of the nuclear factor-kappa B (NF-kB) signaling pathway (AID 651749; active means well fitted activation curve with a large enough effect in the signal ratio; the % refers to the signal ratio; further: % of control where 0% means no effect). The note with it: NF-kB-bla ME-180 cells, beta-lactamase FRET ratio, 16 h; stronger effect = higher value. In outline:
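Stably transfected ME-180 line; NF-kB response element upstream of beta-lactamase. Treatment: compound or DMSO, 16 hr. Detection: fluorescent FRET substrate.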

Results filed as inconclusive are left out. Calls of active or inactive are those of the source. Unless noted, the call rests on the fitted dose curve; in most records, active means well fitted curve in the direction sought with a large enough effect; inconclusive means small, poorly fitted or top-dose-only effect, or another doubt; inactive means no such curve, though single readings can be large; an effect the other way counts as inactive or inconclusive.

Regarding `COc1cc2ncnc(-n3nc(-c4ccccn4)nc3N)c2cc1OC`, the compound was classed as inactive in assay [1]. Further, the figures for the Potency in [2] and in assay [5] were 1.88 µM (active) and 20.9 µM (active), respectively. In addition, the viability (% of control) in assay [3] came out at 1.94%. In addition, the viability, percent of control in assay [4] came out at 17.1%.

On to `CO[C@@H](C(=O)N1Cc2[nH]nc(NC(=O)c3ccc(N4CCN(C)CC4)cc3)c2C1)c1ccccc1`, for which, in assay [6], the Potency result was “inactive”. Further, in assay [1], the result was inactive. The viability (% of control) in [3] was found to be 3.09%.

Consider `CC(C)(C)COc1ccc(-n2cc(C(=O)O)cn2)cc1C#N`, for which the Potency result in [6], in assay [2] and in assay [5] was “inactive” each time. For the same compound, the call in assay [1] was inactive. Also, the viability (% of control) in assay [3] came out at 88.1%. Also, the viability, percent of control in [4] stood at 90.4%.

For `O=c1cc(-c2ccccc2)oc2cc(O)cc(O)c12`, the Potency in assay [7] was 10.9 µM (active). Further, the values for the activation in assay [8] and in [9] were 22.8% (inactive) and -2.47% (inactive), respectively.

Consider `N#Cc1ccc(NC(=O)Nc2ccccc2Br)c2n[nH]nc12`, for which the Potency entry in assay [6], in assay [2] and in assay [5] was “inactive” in each case. In addition, in assay [3], the viability (% of control) turned out to be 12.8%. In addition, the viability, percent of control in assay [4] was found to be 69.7%.

`CC(C)C(=O)Nc1ncc(-c2cc(C(F)F)nn2-c2c(Cl)cccc2Cl)s1`: the Potency result in [6] and in assay [5] was “inactive” in each case. For the same compound, the outcome in assay [1] was inactive. In [2], the Potency was 18.8 µM (active). For the same compound, the viability (% of control) in assay [3] is 9.91%. The viability, percent of control in assay [4] is 14.4%.

In the case of `COc1ccc(C2CC(c3ccccc3)=NN2c2ccc(S(N)(=O)=O)cc2)cc1` (centres undefined), in assay [1], the compound was called inactive. Also, the Potency entry in assay [2] was “inactive”. In addition, the viability (% of control) in assay [3] turned out to be 13.6%. Also, in [4], the viability, percent of control turned out to be 5.45%.

Consider `CCOC(CN1C(=O)[C@](CC(=O)Nc2ccc(C)cc2)(NC(=O)Nc2ccc(C)cc2)c2ccccc21)OCC`, for which the outcome in assay [1] was inactive. Further, the Potency in assay [2] is 18.8 µM (active). Moreover, the viability (% of control) in assay [3] came out at 16.8%. Further, the viability, percent of control in [4] was found to be 4.35%.

Consider `CO[C@H]1C=CC=C(C)C(=O)NC2=CC(=O)C(NCCN(C)C)=C(C[C@@H](C)C[C@H](OC)[C@@H](O)[C@@H](C)C=C(C)[C@@H]1OC(N)=O)C2=O`, for which the call in assay [1] was inactive. The viability (% of control) in assay [3] amounted to 3.74%. The viability, percent of control in assay [4] was determined as 4.29%.

With `c1ccc2c(-c3cnn4cc(-c5ccc(N6CCNCC6)cc5)cnc34)ccnc2c1`, the Potency in assay [2] is 18.8 µM (active). The viability (% of control) in [3] was 0.905%. For the same compound, the viability, percent of control in assay [4] is 3.84%.

On to `COc1cc(Nc2ncc(F)c(Nc3ccc4c(n3)NC(=O)C(C)(C)O4)n2)cc(OC)c1OC`, for which the Potency in assay [6] is 13.2 µM (active). Besides, the result in assay [1] was inactive. The viability (% of control) in assay [3] came to 17.5%. For the same compound, the viability, percent of control in assay [4] is 56.6%. Also, in assay [5], the Potency result was “inactive”.

Regarding `CC(C)[C@H](CO)Nc1nc(Nc2ccc(C(=O)O)c(Cl)c2)c2ncn(C(C)C)c2n1`, the Potency entry in [6], in [2] and in assay [5] was “inactive” throughout. In addition, the compound was called inactive in [1]. Moreover, in assay [3], the viability (% of control) turned out to be 83.7%. Moreover, the viability, percent of control in assay [4] is 129%.

On to `CC(C)(C)C(=O)Oc1ccc2c(c1)nc(NC(=O)c1cccc([N+](=O)[O-])c1)n2CCCO`, for which the Potency entry in assay [6] and in assay [5] was “inactive” each time. Besides, the result in assay [1] was inactive. Further, in [2], the Potency is 4.73 µM (active). For the same compound, the viability (% of control) in assay [3] turned out to be 0.179%. For the same compound, the viability, percent of control in [4] amounted to 16.8%.

Consider `O=C(Nc1cc(Cl)cc2c1[nH]c1cnccc12)c1cccnc1`, for which the Potency entry in assay [6] and in assay [5] was “inactive” throughout. In [1], the call was inactive. In addition, the Potency in assay [2] is 18.8 µM (active). Moreover, the viability (% of control) in assay [3] came to 1.73%. In addition, the viability, percent of control in assay [4] turned out to be 32.9%.

With `Cc1ccc(F)c(NC(=O)Nc2ccc(-c3cccc4[nH]nc(N)c34)cc2)c1`, the compound was classed as inactive in assay [1]. For the same compound, the Potency in assay [2] was 1.49 µM (active). Also, the viability (% of control) in assay [3] turned out to be 4.9%. Moreover, in [4], the viability, percent of control amounted to 8.04%. The Potency entry in assay [5] is “inactive”.

Consider `O=C(O)c1ccc(-c2cc3cccnc3c(-c3ccc4nonc4c3)n2)cc1`, for which the Potency result in [6], in assay [2] and in assay [5] was “inactive” in each case. In addition, the compound was classed as inactive in assay [1]. Moreover, the viability (% of control) in [3] amounted to 111%. In addition, the viability, percent of control in [4] amounted to 91.1%.

For the compound `CO[C@H]1C[C@@H]2CC[C@@H](C)[C@@](O)(O2)C(=O)C(=O)N2CCCC[C@@H]2C(=O)O[C@H]([C@H](C)C[C@@H]2CC[C@H](OCCO)[C@H](OC)C2)CC(=O)[C@H](C)C=C(C)[C@@H](O)[C@@H](OC)C(=O)[C@H](C)C[C@H](C)C=CC=CC=C1C`, in assay [1], the compound was called inactive. The viability (% of control) in [3] was -0.307%. Also, the viability, percent of control in [4] worked out at 9.54%.

Consider `O=c1cc(N2CCOCC2)oc2c(-c3cccc4c3sc3ccccc34)cccc12`, for which the results for the Potency in assay [6], in [2] and in assay [5] were 18.7 µM (active), 13.3 µM (active) and 20.9 µM (active), respectively. Also, the outcome in [1] was inactive. For the same compound, the viability (% of control) in assay [3] was found to be 2.51%. Besides, the viability, percent of control in assay [4] was found to be 2.43%.

For the compound `O=C(Nc1ccccc1-c1cn2c(CN3CCNCC3)csc2n1)c1cnc2ccccc2n1`, the result in assay [1] was inactive. Moreover, the Potency entry in assay [2] was “inactive”. Also, the viability (% of control) in assay [3] was 2.49%. The viability, percent of control in assay [4] is 2.43%.

Regarding `CC(C)(C)c1cc(C(=O)O)c(NC(=O)Nc2ccc3[nH]ncc3c2)s1`, the Potency entry in assay [6], in assay [2] and in assay [5] was “inactive” each time. The compound was called inactive in assay [1]. The viability (% of control) in assay [3] is 99.7%. For the same compound, in assay [4], the viability, percent of control was found to be 100%.

On to `CN1CCN(CCOc2cc(OC3CCOCC3)c3c(Nc4c(Cl)ccc5c4OCO5)ncnc3c2)CC1`, for which the compound was called inactive in assay [1]. Also, the viability (% of control) in assay [3] was 17.4%. Further, in assay [4], the viability, percent of control amounted to 19.4%.

On to `Clc1ccc(-c2nc3sccn3c2C=NOCc2ccc(Cl)c(Cl)c2)cc1`, for which the compound was called inactive in assay [1]. The Potency entry in [2] and in assay [5] was “inactive” each time. Also, the viability (% of control) in assay [3] was 74.9%. In [4], the viability, percent of control was determined as 4.32%.

For `COc1cc2nc(-c3ccc(N4CCN(C)CC4)cc3)nc(NCCN3CCOCC3)c2cc1OC`, the Potency entry in assay [2] was “inactive”. In [3], the viability (% of control) was determined as 1.8%. In addition, the viability, percent of control in assay [4] came out at 5.66%. The Potency in assay [5] is 29.6 µM (active).

`CS(=O)c1ccc(-c2nc(-c3ccc(F)cc3)c(-c3ccncc3)[nH]2)cc1` (centres undefined): the Potency result in assay [6], in assay [2] and in [5] was “inactive” in each case. Also, the outcome in [1] was inactive.

Consider `O=C1C(Cl)=C(NCCN2CCOCC2)C(=O)c2ncccc21`, for which the Potency in assay [6] is 2.35 µM (active); in [2], 2.11 µM (active). In addition, in assay [1], the compound was called inactive. Also, the viability (% of control) in assay [3] is 3.41%. Also, the viability, percent of control in assay [4] worked out at 2.09%. Further, in assay [5], the Potency entry is “inactive”.

As to `COc1cccc2c1CCCC2CCCN1CCN(C2CCCCC2)CC1` (centres undefined), the Potency entry in assay [6] and in assay [2] was “inactive” throughout. Besides, the result in [1] was inactive. In [3], the viability (% of control) turned out to be 1.09%. In assay [4], the viability, percent of control stood at 28.8%. Further, in assay [5], the Potency is 29.6 µM (active).

For the compound `NC(CO)(CO)CCc1ccc(Sc2cccc(OCc3ccccc3)c2)cc1Cl`, in assay [3], the viability (% of control) was found to be 0.474%. The viability, percent of control in [4] was determined as 1.28%.

`O=c1cc(CN2CCOCC2)occ1OCCCCCSc1ccnc2cc(C(F)(F)F)ccc12`: the compound was called inactive in assay [1]. The viability (% of control) in assay [3] came out at 6.87%. Besides, the viability, percent of control in assay [4] worked out at 20.4%.

As to `CC(C)(C(=O)NCC(F)(F)C(F)(F)F)C(=O)N[C@@H]1C(=O)Nc2ccccc2-c2ccccc21`, the Potency entry in [6], in [2] and in assay [5] was “inactive” in each case. For the same compound, in assay [1], the outcome was inactive. Also, the viability (% of control) in assay [3] was found to be 61.9%. Moreover, the viability, percent of control in assay [4] is 73.4%.
